# In ChEMBL document CHEMBL1961873, “Compounds: GSK PKIS; Assays: Nanosyn kinase panel” (2012):
# Key:
# [1] = target: Serine/threonine-protein kinase MARK2 (Homo sapiens) (UniProt Q7KZI7); details: at 1 µM
# [2] = target: PAS domain-containing serine/threonine-protein kinase (Homo sapiens) (UniProt Q96RG2); details: at 0.1 µM
# [3] = target: PAS domain-containing serine/threonine-protein kinase (Homo sapiens) (UniProt Q96RG2); details: at 1 µM
# [4] = target: Phosphorylase b kinase gamma catalytic chain, skeletal muscle/heart isoform (Homo sapiens) (UniProt Q16816); details: at 0.1 µM
# Chain of Phosphorylase b kinase gamma catalytic chain, skeletal muscle/heart isoform (Homo sapiens) (Q16816 whole entry, looked up, canonical isoform): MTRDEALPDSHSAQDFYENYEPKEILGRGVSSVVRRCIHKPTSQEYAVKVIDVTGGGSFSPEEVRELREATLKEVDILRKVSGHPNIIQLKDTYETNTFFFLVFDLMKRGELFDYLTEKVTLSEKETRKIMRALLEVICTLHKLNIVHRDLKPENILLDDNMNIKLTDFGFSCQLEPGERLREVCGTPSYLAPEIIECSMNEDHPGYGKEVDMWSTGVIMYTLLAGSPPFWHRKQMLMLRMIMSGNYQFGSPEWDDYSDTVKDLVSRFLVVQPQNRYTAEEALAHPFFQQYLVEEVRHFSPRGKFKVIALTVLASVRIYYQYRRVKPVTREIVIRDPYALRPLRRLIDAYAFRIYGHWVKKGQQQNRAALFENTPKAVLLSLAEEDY
# [5] = target: Phosphorylase b kinase gamma catalytic chain, skeletal muscle/heart isoform (Homo sapiens) (UniProt Q16816); details: at 1 µM
# [6] = target: T1, Phosphorylase b kinase gamma catalytic chain, liver/testis isoform (Homo sapiens) (UniProt P15735); details: at 0.1 µM
# T1 sequence (whole entry): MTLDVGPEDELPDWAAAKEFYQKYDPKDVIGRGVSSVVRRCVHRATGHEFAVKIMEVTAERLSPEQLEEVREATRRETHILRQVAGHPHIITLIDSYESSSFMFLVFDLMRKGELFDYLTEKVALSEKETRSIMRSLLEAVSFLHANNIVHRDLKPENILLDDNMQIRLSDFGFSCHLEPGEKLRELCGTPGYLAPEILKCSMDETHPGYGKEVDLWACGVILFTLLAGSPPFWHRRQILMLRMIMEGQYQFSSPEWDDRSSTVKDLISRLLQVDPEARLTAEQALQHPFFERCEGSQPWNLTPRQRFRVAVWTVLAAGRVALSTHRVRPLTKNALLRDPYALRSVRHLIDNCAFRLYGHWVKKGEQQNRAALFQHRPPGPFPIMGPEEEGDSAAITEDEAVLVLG
# [7] = target: T1, Phosphorylase b kinase gamma catalytic chain, liver/testis isoform (Homo sapiens); details: at 1 µM
# [8] = target: Serine/threonine-protein kinase pim-1 (Homo sapiens) (UniProt P11309); details: at 0.1 µM
# Chain of Serine/threonine-protein kinase pim-1 (Homo sapiens) (P11309 whole entry, looked up): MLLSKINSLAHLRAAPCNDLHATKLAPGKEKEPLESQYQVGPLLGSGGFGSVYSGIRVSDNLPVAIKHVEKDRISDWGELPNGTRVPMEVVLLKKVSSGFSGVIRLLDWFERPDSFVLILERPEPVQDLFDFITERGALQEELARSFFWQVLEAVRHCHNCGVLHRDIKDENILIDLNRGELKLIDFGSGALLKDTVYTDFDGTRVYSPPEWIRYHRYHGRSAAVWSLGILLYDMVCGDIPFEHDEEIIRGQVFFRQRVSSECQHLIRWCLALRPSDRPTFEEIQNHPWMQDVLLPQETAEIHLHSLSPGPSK
# [9] = target: Serine/threonine-protein kinase pim-1 (Homo sapiens) (UniProt P11309); details: at 1 µM
# [10] = target: Serine/threonine-protein kinase pim-2 (Homo sapiens) (UniProt Q9P1W9); details: at 0.1 µM;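 note: reported value is the mean percent inhibition of PIM2, measured in the GSK PKIS kinase inhibitor set screen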
# Chain of Serine/threonine-protein kinase pim-2 (Homo sapiens) (Q9P1W9 whole entry, looked up): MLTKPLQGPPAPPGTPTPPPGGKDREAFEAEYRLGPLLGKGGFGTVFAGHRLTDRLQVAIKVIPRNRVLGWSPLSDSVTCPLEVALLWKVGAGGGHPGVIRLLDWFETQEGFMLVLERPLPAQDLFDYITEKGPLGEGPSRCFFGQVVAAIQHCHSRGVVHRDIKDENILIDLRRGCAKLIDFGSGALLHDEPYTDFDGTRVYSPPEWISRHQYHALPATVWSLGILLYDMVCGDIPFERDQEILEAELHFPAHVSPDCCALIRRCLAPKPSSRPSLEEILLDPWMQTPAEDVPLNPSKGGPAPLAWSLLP
# Chain of Serine/threonine-protein kinase MARK2 (Homo sapiens) (Q7KZI7 whole entry, the tested form may be a part): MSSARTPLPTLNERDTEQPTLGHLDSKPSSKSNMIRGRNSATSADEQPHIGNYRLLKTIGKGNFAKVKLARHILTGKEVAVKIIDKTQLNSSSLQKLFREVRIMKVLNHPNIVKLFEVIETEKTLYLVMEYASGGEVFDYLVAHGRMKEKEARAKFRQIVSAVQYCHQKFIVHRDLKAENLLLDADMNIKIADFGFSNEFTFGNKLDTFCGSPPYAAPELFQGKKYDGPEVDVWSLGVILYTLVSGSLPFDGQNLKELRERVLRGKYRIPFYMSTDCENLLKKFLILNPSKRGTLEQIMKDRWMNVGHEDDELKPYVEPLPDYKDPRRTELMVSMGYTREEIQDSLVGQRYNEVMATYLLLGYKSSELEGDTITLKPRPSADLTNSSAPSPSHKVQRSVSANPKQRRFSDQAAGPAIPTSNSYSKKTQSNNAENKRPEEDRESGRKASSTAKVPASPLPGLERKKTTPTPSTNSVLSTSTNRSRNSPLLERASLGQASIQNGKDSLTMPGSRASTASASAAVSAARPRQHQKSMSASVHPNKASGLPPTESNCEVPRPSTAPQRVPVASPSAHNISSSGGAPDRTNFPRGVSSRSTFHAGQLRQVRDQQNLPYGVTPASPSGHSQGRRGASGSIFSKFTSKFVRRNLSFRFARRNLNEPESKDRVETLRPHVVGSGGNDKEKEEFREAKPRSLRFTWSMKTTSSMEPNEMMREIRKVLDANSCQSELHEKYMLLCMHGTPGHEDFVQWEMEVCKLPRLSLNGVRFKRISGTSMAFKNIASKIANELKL
# Chain of PAS domain-containing serine/threonine-protein kinase (Homo sapiens) (Q96RG2 whole entry, the tested form may be a part, canonical isoform): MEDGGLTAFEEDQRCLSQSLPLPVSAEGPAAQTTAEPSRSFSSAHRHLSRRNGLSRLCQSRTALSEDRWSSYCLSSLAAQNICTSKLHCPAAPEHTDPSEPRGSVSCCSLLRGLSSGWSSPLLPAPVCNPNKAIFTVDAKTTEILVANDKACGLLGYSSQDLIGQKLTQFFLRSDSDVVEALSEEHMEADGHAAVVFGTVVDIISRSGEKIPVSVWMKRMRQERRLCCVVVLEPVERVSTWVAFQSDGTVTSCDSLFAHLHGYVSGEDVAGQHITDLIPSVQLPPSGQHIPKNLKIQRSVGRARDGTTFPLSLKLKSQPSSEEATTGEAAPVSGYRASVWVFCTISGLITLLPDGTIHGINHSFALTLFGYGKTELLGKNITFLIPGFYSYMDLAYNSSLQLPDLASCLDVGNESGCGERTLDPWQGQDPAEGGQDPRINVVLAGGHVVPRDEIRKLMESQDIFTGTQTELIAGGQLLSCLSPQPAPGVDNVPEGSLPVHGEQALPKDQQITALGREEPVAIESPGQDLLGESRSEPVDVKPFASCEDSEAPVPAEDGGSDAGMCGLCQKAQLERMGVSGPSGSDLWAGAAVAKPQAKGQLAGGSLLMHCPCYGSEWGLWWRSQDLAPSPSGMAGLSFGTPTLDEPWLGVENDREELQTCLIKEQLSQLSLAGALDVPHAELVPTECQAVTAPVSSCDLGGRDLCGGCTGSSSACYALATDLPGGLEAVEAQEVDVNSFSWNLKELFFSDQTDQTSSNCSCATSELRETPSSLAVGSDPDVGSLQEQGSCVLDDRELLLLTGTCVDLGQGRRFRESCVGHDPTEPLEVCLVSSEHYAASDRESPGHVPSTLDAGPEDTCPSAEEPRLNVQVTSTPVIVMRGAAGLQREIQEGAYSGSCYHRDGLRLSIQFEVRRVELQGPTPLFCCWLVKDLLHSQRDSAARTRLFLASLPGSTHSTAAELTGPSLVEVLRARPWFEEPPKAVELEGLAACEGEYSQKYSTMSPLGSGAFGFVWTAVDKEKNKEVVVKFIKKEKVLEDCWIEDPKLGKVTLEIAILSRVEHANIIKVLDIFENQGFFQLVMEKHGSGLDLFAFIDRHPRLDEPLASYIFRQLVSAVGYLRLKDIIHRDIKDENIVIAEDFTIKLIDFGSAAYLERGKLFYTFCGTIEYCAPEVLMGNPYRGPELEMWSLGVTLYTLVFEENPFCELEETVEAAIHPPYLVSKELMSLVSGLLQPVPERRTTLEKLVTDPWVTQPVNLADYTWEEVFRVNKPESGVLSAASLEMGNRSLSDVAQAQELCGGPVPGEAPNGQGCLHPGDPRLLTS
SMILES,inhibition [1],inhibition [2],inhibition [3],inhibition [4],inhibition [5],inhibition [6],inhibition [7],inhibition [8],inhibition [9],inhibition [10]
CCn1cc(-c2ccnc3[nH]ccc23)c(-c2cccc(NC(=O)Nc3ccc(OCc4ccccc4)cc3)c2)n1,1.54%,0.94%,1.65%,1.58%,4.8%,1.37%,1.3%,-0.93%,-1.25%,0.19%
c1ccc(COc2ccc(Nc3ncnc4ccc(-c5ccco5)cc34)cc2)cc1,1.38%,0.95%,1.6%,4.05%,5.22%,1.07%,2.25%,-1.26%,0.42%,0.63%
CCOc1ccc2c(-c3ccnc(Nc4cccc(C(F)(F)F)c4)n3)cnn2n1,0.82%,0.62%,0.46%,2.65%,6.48%,3.64%,3.92%,-1.05%,-1.35%,0.55%
CC(C)(CO)CNC(=O)c1ccc2c(c1)/C(=N/Nc1ccc(S(N)(=O)=O)cc1)C(=O)N2,32.2%,1.39%,0.43%,6.19%,29.9%,0.52%,3.4%,2.44%,18.9%,0.31%
NC(=O)c1sc(-n2cnc3ccc(C(F)(F)F)cc32)cc1OCc1ccccc1Br,-0.94%,-1.22%,-1.68%,4.21%,7.92%,5.06%,4.43%,-0.41%,2.03%,-0.42%
CNC(=O)c1cccc(C#Cc2cncnc2Nc2ccc(OCc3cccc(F)c3)c(Cl)c2)c1,-2.06%,0.44%,0.79%,-2.47%,2.19%,2.39%,3.44%,0.55%,0.54%,0.37%
N#Cc1c(NC(=O)c2ccc(F)cc2)sc2c1CCCC2,0%,-0.36%,0.96%,1.21%,2.76%,1%,1.36%,-1.04%,-0.95%,-0.39%
COc1ccc2c(-c3ccnc(Nc4cccc(OC(F)(F)F)c4)n3)cnn2n1,2.62%,-0.05%,0.2%,2.28%,8.92%,6.32%,8.34%,1.24%,0.36%,-0.29%
CCn1c(-c2nonc2N)nc2c(C#CC(C)(C)O)ncc(OC3CCNCC3)c21,62.2%,-0.02%,13.1%,1.52%,3.09%,4.06%,3.58%,2.62%,24.1%,1.16%
COc1ccc2[nH]c3c4[nH]c5ccc(OC)cc5c4c4c(c3c2c1)C(=O)NC4=O,11.8%,-0.49%,-1.47%,48.4%,73.3%,9.06%,39.8%,28.7%,74.2%,21.4%
CN1CCC(n2cnc(-c3ccc(F)cc3)c2-c2ccnc(N)n2)CC1,-0.63%,-0.52%,1.84%,1.61%,5.65%,2.82%,2.94%,2.59%,19.3%,0.18%
COC(=O)Nc1nc2ccc(Oc3ccc(NC(=O)Nc4cccc(Cl)c4)cc3)cc2[nH]1,0.42%,1.55%,0.95%,1.88%,4.58%,1.21%,1.57%,-0.68%,-1.08%,-0.32%
COc1cc(Nc2nccc(Nc3ccc4c(C)n[nH]c4c3)n2)cc(OC)c1OC,8.17%,1.32%,0.33%,-0.65%,5.26%,2.27%,0.52%,1.13%,1.26%,1.46%
CNC(=O)c1cncc(/C=C/c2ccccc2Cl)c1,0.58%,1.8%,4.02%,-1.06%,2.44%,1.88%,5.64%,0.54%,0.89%,0.13%
